Here are results for 37 compounds from the supplement of paper PMC7695840.

Counter-ions that a name gives are not always drawn.

In assay [1] the test system is Staphylococcus aureus MW2 delta-mecA (mecA-). Briefly: normalized GFP fluorescence (growth of mecA- strain) (fraction of control range); higher = more growth of mecA- strain. The following applies: compound concentration: 150 uM; cefoxitin: subinhibitory; fluorescent label: GFP. In a few lines:
(§1)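 S. aureus MW2 cells, pre-induced, were used as a 1:1 mix of a DsRed strain carrying the gene and a GFP strain lacking it, in LB with a subinhibitory antibiotic dose set each day. At 5 µL/well they were placed onto 150 μM compound (1.5% DMSO) in 1536-well plates, one replicate, and kept unshaken for 20 h at 37 °C, 90% humidity. After DsRed (540/590) and GFP (485/520) reads scaled per plate to single-strain control medians, plates with high untreated ratios and rows with DsRed/GFP >10 were excluded.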

Assay [2] has as its system Staphylococcus aureus MW2 (mecA+). Briefly: normalized DsRed fluorescence (growth of mecA+ strain) (fraction of control range); higher = more growth of mecA+ strain. The following applies: compound concentration: 150 uM; cefoxitin: subinhibitory; fluorescent label: DsRed. In a few lines:
as §1

For the compound `CCN(CC)CC(=O)Nc1c(C)cccc1C`, the “normalized GFP fluorescence” value in assay [1] came out at 0.574. Moreover, the “normalized DsRed fluorescence” value in assay [2] turned out to be 0.76.
With `CC(C)C(=O)Oc1ccc(CO)cc1[C@H](CCN(C(C)C)C(C)C)c1ccccc1` [Fesoterodine fumarate (Toviaz)], the “normalized GFP fluorescence” value in assay [1] was 0.00662. For the same compound, the “normalized DsRed fluorescence” value in assay [2] was 1.38.
Regarding `CCCCCNC(=N)N/N=C/c1c[nH]c2ccc(OC)cc12`, the “normalized GFP fluorescence” value in assay [1] came to 0.0155. For the same compound, the “normalized DsRed fluorescence” value in assay [2] was 0.587.
Taken in the same sequence, the figures for `CCCN(CCC)C(=O)C(CCC(=O)O)NC(=O)c1ccccc1` (centres undefined) were 0.792 and 0.55.
Taken in the same sequence, the figures for `CCCC(=O)OCOC(=O)C1=C(C)NC(C)=C(C(=O)OC)C1c1cccc(Cl)c1Cl` (centres undefined) [Cleviprex (Clevidipine)] were 0.13 and 0.595.
Regarding `CCN(CC)CCOc1ccc2c(c1)C(=O)c1cc(OCCN(CC)CC)ccc1-2`, in assay [1], the “normalized GFP fluorescence” value came to 0.282. The “normalized DsRed fluorescence” value in assay [2] is 0.512.
Regarding `C[C@H]1O[C@H](O[C@H]2[C@H](O)[C@@H](O)[C@@H](O[C@H]3[C@H](O)[C@@H](O)C(O)O[C@@H]3CO)O[C@@H]2CO)[C@H](O)[C@@H](O)[C@@H]1N[C@H]1C=C(CO)[C@@H](O)[C@H](O)[C@H]1O` (some centres undefined), the “normalized GFP fluorescence” value in assay [1] amounted to 0.505. For the same compound, the “normalized DsRed fluorescence” value in assay [2] turned out to be 0.683.
Turning to `C[n+]1ccccc1/C=N/O`, in assay [1], the “normalized GFP fluorescence” value turned out to be 0.332. Besides, the “normalized DsRed fluorescence” value in assay [2] came out at 0.9.
As to `COc1cc(C(=O)NCc2ccc(OCCN(C)C)cc2)cc(OC)c1OC`, in assay [1], the “normalized GFP fluorescence” value was 0.326. In addition, the “normalized DsRed fluorescence” value in assay [2] was 0.862.
Take `N[C@H]1C(O)O[C@H](CO)[C@@H](O)[C@@H]1O` (some centres undefined): the “normalized GFP fluorescence” value in assay [1] amounted to 0.468. The “normalized DsRed fluorescence” value in assay [2] was determined as 0.564.
Turning to `Cc1nc(C)c(Cl)c(O)c1Cl`, in assay [1], the “normalized GFP fluorescence” value worked out at 0.341. Also, in assay [2], the “normalized DsRed fluorescence” value turned out to be 0.741.
As for `CNCC[C@@H](Oc1ccccc1C)c1ccccc1`, the “normalized GFP fluorescence” value in assay [1] stood at 0.319. For the same compound, the “normalized DsRed fluorescence” value in assay [2] was 0.638.
For `Nc1nc(F)nc2c1ncn2[C@@H]1O[C@H](COP(=O)(O)O)[C@@H](O)[C@@H]1O`, in assay [1], the “normalized GFP fluorescence” value was found to be 0.362. Besides, the “normalized DsRed fluorescence” value in assay [2] came to 0.656.
As for `O=C(c1cc(Cc2n[nH]c(=O)c3ccccc23)ccc1F)N1CCN(C(=O)C2CC2)CC1` [Olaparib (AZD2281)], in assay [1], the “normalized GFP fluorescence” value was found to be 0.204. Also, in assay [2], the “normalized DsRed fluorescence” value turned out to be 0.856.
In the case of `CCOC(=O)c1ncn2c1CN(C)C(=O)c1cc(F)ccc1-2`, in assay [1], the “normalized GFP fluorescence” value came to 0.408. Also, in assay [2], the “normalized DsRed fluorescence” value came out at 0.611.
`CN[C@@H]1[C@H](O[C@H]2[C@H](O[C@H]3[C@H](O)[C@@H](O)[C@H](N=C(N)N)[C@@H](O)[C@@H]3N=C(N)N)O[C@@H](C)[C@]2(O)C=O)O[C@@H](CO)[C@H](O)[C@H]1O`: in assay [1], the “normalized GFP fluorescence” value is 0.752. The “normalized DsRed fluorescence” value in assay [2] was found to be 0.69.
Taken in the same sequence, the figures for `CC/C(=C(/CC)c1ccc(O)cc1)c1ccc(O)cc1` were 0.0115 and 0.065.
With `Cc1cc(NS(=O)(=O)c2ccc(N)cc2)no1`, in assay [1], the “normalized GFP fluorescence” value came out at 0.0197. Moreover, the “normalized DsRed fluorescence” value in assay [2] came out at 0.744.
Taken in the same sequence, the figures for `CCC1(c2ccccc2)NC(=O)N(C)C1=O` (centres undefined) were 0.794 and 0.963.
Consider `Oc1ccc(OCc2ccccc2)cc1`, for which the “normalized GFP fluorescence” value in assay [1] is 0.0954. Moreover, the “normalized DsRed fluorescence” value in assay [2] was 0.522.
Take `CC(=O)OCC[N+](C)(C)C`: in assay [1], the “normalized GFP fluorescence” value amounted to 0.311. The “normalized DsRed fluorescence” value in assay [2] stood at 0.859.
Taken in the same sequence, the figures for `CCOC(=O)n1ccn(C)c1=S` [Carbimazole] were 0.708 and 0.813.
As for `CC(=O)OCC(=O)[C@@]1(O)CC[C@H]2[C@@H]3CCC4=CC(=O)CC[C@]4(C)[C@@]3(F)[C@@H](O)C[C@@]21C`, in assay [1], the “normalized GFP fluorescence” value worked out at 0.287. Also, the “normalized DsRed fluorescence” value in assay [2] worked out at 0.642.
Taken in the same sequence, the figures for `Cc1cc(C(C)(C)C)c(O)c(C)c1CC1=NCCN1` [Oxymetazoline hydrochloride] were 0.135 and 1.28.
Take `COc1ccc2c3c1O[C@H]1C[C@@H](O)C=C[C@@]31CCN(C)C2`: the “normalized GFP fluorescence” value in assay [1] came out at 0.508. Besides, the “normalized DsRed fluorescence” value in assay [2] came to 0.677.
As to `CCC(C)CCCCC(=O)NC(CCN)C(=O)NC(C(=O)NC(CCN)C(=O)NC1CCNC(=O)C(C(C)O)NC(=O)C(CCN)NC(=O)C(CCN)NC(=O)C(CC(C)C)NC(=O)C(Cc2ccccc2)NC(=O)C(CCN)NC1=O)C(C)O` (centres undefined), the “normalized GFP fluorescence” value in assay [1] stood at 0.159. Moreover, the “normalized DsRed fluorescence” value in assay [2] is 1.05.
In the case of `O=P(O)(O)C(O)(Cn1ccnc1)P(=O)(O)O` [Zoledronic Acid (Zoledronate)], in assay [1], the “normalized GFP fluorescence” value was found to be 0.313. In addition, the “normalized DsRed fluorescence” value in assay [2] was found to be 0.685.
As to `COC(=O)C1=C(C)NC(C)=C(C(=O)OCCN(C)Cc2ccccc2)C1c1cccc([N+](=O)[O-])c1` (centres undefined), the “normalized GFP fluorescence” value in assay [1] was -0.00636. The “normalized DsRed fluorescence” value in assay [2] came to 1.02.
With `Nc1ncnc2c1ncn2[C@@H]1O[C@H](COP(=O)(O)O)[C@@H](O)[C@H]1O`, the “normalized GFP fluorescence” value in assay [1] stood at 0.4. Also, the “normalized DsRed fluorescence” value in assay [2] was 0.484.
With `CN(C)CC/C=C1/c2ccccc2Sc2ccc(Cl)cc21`, the “normalized GFP fluorescence” value in assay [1] was found to be 0.0199. For the same compound, the “normalized DsRed fluorescence” value in assay [2] worked out at 1.12.
`C=CC(N)CCC(=O)O` (centres undefined): the “normalized GFP fluorescence” value in assay [1] is 0.441. Besides, the “normalized DsRed fluorescence” value in assay [2] is 0.716.
As to `O=c1oc2cc(O)ccc2s1` [Tioxolone], the “normalized GFP fluorescence” value in assay [1] worked out at 0.428. Besides, the “normalized DsRed fluorescence” value in assay [2] came out at 0.731.
As for `C=CC(=O)N1CCC[C@@H](n2nc(-c3ccc(Oc4ccccc4)cc3)c3c(N)ncnc32)C1`, in assay [1], the “normalized GFP fluorescence” value is 0.0101. Moreover, the “normalized DsRed fluorescence” value in assay [2] was 1.1.
Turning to `CNNCc1ccc(C(=O)NC(C)C)cc1`, in assay [1], the “normalized GFP fluorescence” value came to 0.425. Further, in assay [2], the “normalized DsRed fluorescence” value was 0.606.
In the case of `N#C[C@@H]1C[C@@H]2C[C@@H]2N1C(=O)[C@@H](N)C12CC3CC(CC(O)(C3)C1)C2`, in assay [1], the “normalized GFP fluorescence” value was determined as 0.824. For the same compound, the “normalized DsRed fluorescence” value in assay [2] came out at 0.518.
`C[C@]12CCC3=C4CCC(=O)C=C4CC[C@H]3[C@@H]1CC[C@@]2(O)CC#N` [Dienogest]: the “normalized GFP fluorescence” value in assay [1] was determined as 0.271. In addition, the “normalized DsRed fluorescence” value in assay [2] amounted to 0.746.
As to `CN(C)CCC(c1ccc(Br)cc1)c1ccccn1` (centres undefined), the “normalized GFP fluorescence” value in assay [1] amounted to 0.11. For the same compound, the “normalized DsRed fluorescence” value in assay [2] stood at 1.02.
